The panel holds about 79,000 compounds, 15% with a hit somewhere; the sample as a whole holds those more often. Cut-off read from the data, not from the text of the source: active = growth inhibition above about 70%; inactive = the rest.
Assays:
[1] = NCI Yeast Anticancer Drug Screen. Data for the rad50 strain (AID 155);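 note: 0% = growth of vehicle-only cultures of the same strain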; settings: S. cerevisiae rad50 strain growth inhibition; at 50.0 µM; active compounds read high
Method in brief: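 Yeast carrying a defined DNA repair defect were exposed to test compounds, and growth was compared with vehicle-treated controls to give percent inhibition.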

[2] = NCI Yeast Anticancer Drug Screen. Data for the mec2-1 strain (AID 157); settings: S. cerevisiae mec2-1 strain, at 50.0 µM, active compounds read high
Method in brief: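 Mutant yeast (mec2-1) grown with compound; growth inhibition relative to vehicle control reported.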

[3] = NCI Yeast Anticancer Drug Screen. Data for the sgs1 mgt1 strain (AID 161);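 note: 0% = growth of cultures given vehicle only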; settings: S. cerevisiae sgs1 mgt1 strain, at 50.0 µM, active compounds read high
Method in brief: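 Growth of a repair-deficient yeast mutant was monitored after compound treatment and expressed as inhibition relative to vehicle-treated cultures.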

[4] = NCI Yeast Anticancer Drug Screen. Data for the cln2 rad14 strain (AID 165);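 note: 0% = growth equal to vehicle treated cultures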; settings: S. cerevisiae cln2 rad14 strain, at 50.0 µM, active compounds read high
Method in brief: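 Readout is yeast growth inhibition versus vehicle-treated controls, using a strain with cln2 and rad14 alterations exposed to compound.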

[5] = NCI Yeast Anticancer Drug Screen. Data for the bub3 strain (AID 167); settings: S. cerevisiae bub3 mutant strain, at 50.0 µM, active compounds read high
Method in brief: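 Compounds were applied to a genetically altered yeast strain carrying a cell-cycle control defect. Growth inhibition was scored against vehicle-treated controls.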

[6] = NCI Yeast Anticancer Drug Screen. Data for the mlh1 rad18 strain (AID 175); settings: S. cerevisiae mlh1 rad18 strain growth inhibition; at 50.0 µM; active compounds read high
Method in brief: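 Genetically defined yeast (DNA repair-deficient) exposed to compounds; growth inhibition determined relative to vehicle.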

Measured: growth inhibition

O=c1ccsc(=S)[nH]1
inactive: [1] -1% | [2] -2.1% | [3] -8.35% | [4] 0.25% | [5] 9.05% | [6] -3.9%

CCC1(C(=O)OC)CCc2c(OC)ccc(OC)c2C1=O (stereo unspecified)
inactive: [1] -8.65% | [2] -9.35% | [3] 0.1% | [4] 3.25% | [5] -12.9% | [6] -46.8%

CN(C)c1ccccc1N(C)C
inactive: [1] 5.5% | [2] -15.4% | [3] -14.9% | [4] -8.2% | [5] -1.35% | [6] -13%

CN1CCN(C2CCCc3ccccc3C2O)CC1 (stereo unspecified)
inactive: [1] -0.75% | [2] 13.6% | [3] -15.7% | [4] -25.1% | [5] 1.3% | [6] 0.2%

OC1CC2c3ccccc3C1c1cccc[n+]12 (stereo unspecified)
inactive: [1] 16.2% | [2] -9.85% | [3] -4.1% | [4] -38.7% | [5] 4.65% | [6] 14.7%

c1ccc(C2=NCC(c3ccccc3)(C3(c4ccccc4)SCCCS3)O2)cc1 (stereo unspecified)
inactive: [1] 30.8% | [2] 5.15% | [3] 12.7% | [4] -13.8% | [5] -3.35% | [6] 6.55%

CN(C)C(=Nc1ccccc1)N(C)N
inactive: [1] -1.2% | [2] 5.7% | [3] -12.9% | [4] 0.75% | [5] 1.9% | [6] 0.95%

C=CCC1=C(C)C(OC(=O)/C=C/c2ccco2)CC1=O (stereo unspecified)
inactive: [1] 10.3% | [2] -5.2% | [3] 8.6% | [4] -5.5% | [5] 30.3% | [6] -0.2%

CCCCC(CC)CCC(O)CC(C)C (stereo unspecified)
inactive: [1] -10.2% | [2] -11.3% | [3] 14.6% | [4] 10.8% | [5] 13.8% | [6] 5.25%

O=C1[C@@H]2[C@@H](c3ccccc3)[C@]2(Cl)C(=O)[C@H]2[C@H](c3ccccc3)[C@@]12Cl
inactive: [1] 6.9% | [2] 4.15% | [3] 1.1% | [4] 8.75% | [5] 3.8% | [6] 32.8%

COC(=O)C(Cl)=C1CC1
inactive: [1] 5.7% | [2] 10.4% | [3] -6.95% | [4] 18.6% | [5] 6.25% | [6] -5.6%

CN(C)c1ccc(/C=C/C(=O)CC(=O)/C=C/c2ccc(N(C)C)cc2)cc1
inactive: [1] 22.2% | [2] 21.3% | [3] -28.2% | [4] -27.4% | [5] -4.3% | [6] 0.8%

Cc1cc(=O)[nH]c(NNC(=S)NC2CCCCC2)n1
inactive: [1] -17.4% | [2] -41.8% | [3] 10.9% | [4] 2.85% | [5] -28.4% | [6] -18.6%

CCCCCCCCCCCCCCCCCCNC(=O)N1CCC(C)CC1
inactive: [1] -7.9% | [2] -4.8% | [3] 21.2% | [4] -13.7% | [5] 4.95% | [6] -24.6%

CN(C)c1nc(=Nc2ccc3c(c2)OCO3)ss1
inactive: [1] 30.5% | [2] 24.4% | [3] 54% | [4] 34.1% | [5] 16.9% | [6] 50.2%

COC(=O)[C@@]1(C(C)CC(=O)O)CCCCC1=O (stereo partly specified)
inactive: [1] -11.6% | [2] -16.4% | [3] -38.2% | [4] -7.35% | [5] -20.8% | [6] -13.2%

O=C1N=C(c2ccccc2)C(c2ccccc2)N1 (stereo unspecified)
inactive: [1] -9.3% | [2] 23.1% | [3] 12.9% | [4] -3.85% | [5] -0.4% | [6] 8.65%

CN(C/C=C/CN(C)C(=S)Nc1ccccc1)C(=S)Nc1ccccc1
inactive: [1] -19.1% | [2] 13.1% | [3] -20.5% | [4] -2.65% | [5] 2.85% | [6] 5.65%

CCCN(CCC)c1ccc(C(=O)c2ccccc2)cc1
inactive: [1] -12.4% | [2] -3% | [3] -1% | [4] -33.8% | [5] 18.6% | [6] -6%

COc1cc(Cc2nccc3cc(OC)c(OC)cc23)c(N=NN(C)C)cc1OC
inactive: [1] -14.2% | [2] -7.6% | [3] -4.9% | [4] 5.45% | [5] -10.4% | [6] 8.35%

O=C1OC2CCCC[C@@H]2C2C[C@]34CCCCC3[C@@H](C(=O)O4)C12 (stereo partly specified)
inactive: [1] 23.1% | [2] -6.85% | [3] 9.9% | [4] 15.6% | [5] 12% | [6] 42.7%

CCCCCCCC(=O)NCCCC(C)Nc1cc(OC)cc2cccnc12 (stereo unspecified)
inactive: [1] 39.7% | [2] 47% | [3] 19.4% | [4] 14.9% | [5] 22% | [6] 28.1%

O=C(O)c1ccc(CC2CCCC2)cc1
inactive: [1] 30.8% | [2] 25.9% | [3] 21.4% | [4] -8.2% | [5] -2.35% | [6] 8.85%

CC(C)(C)c1ccc(-n2c3nc(=O)n(-c4ccccc4CO)c(=O)c-3cc3ccccc32)cc1
inactive: [1] -9.75% | [2] -12.8% | [3] -9.5% | [4] -11.6% | [5] -0.95% | [6] 4.95%

COc1ccc(Cc2nc3c([nH]2)c(=O)n(C)c(=O)n3C)cc1
inactive: [1] -0.05% | [2] -14.1% | [3] 0.05% | [4] -50.8% | [5] 1.2% | [6] 1.2%

CC(=O)NC1C(O)C(O)C(CO)OC1n1ncc(=O)[nH]c1=O (stereo unspecified)
inactive: [1] 13.1% | [2] 22.8% | [3] -14.2% | [4] -18.9% | [5] -20.4% | [6] -37.9%

O=C1NC2NC(=O)NC2N1 (stereo unspecified)
inactive: [1] 6.6% | [2] -27.1% | [3] -3% | [4] -9.6% | [5] -2.05% | [6] 10.2%

CC(O)C1NC(=S)N(c2ccccc2)C1=O (stereo unspecified)
inactive: [1] 17.4% | [2] 21% | [3] 20.8% | [4] -20.2% | [5] -14.4% | [6] 46%

c1ccc(C2OC(c3ccccc3)c3ccccc32)cc1 (stereo unspecified)
inactive: [1] 7.55% | [2] -6.8% | [3] 12.4% | [4] -2.05% | [5] 24.1% | [6] 12.2%

COc1cc([N+](=O)[O-])ccc1P(=O)(O)O
inactive: [1] 2% | [2] -5.65% | [3] -1.4% | [4] -4.35% | [5] -9.95% | [6] 14.1%

CCOC(=O)c1c(C)[nH]c(C)c1/C=C/C(=O)O
inactive: [1] 0.95% | [2] -5.1% | [3] -0.9% | [4] 1.45% | [5] 2.35% | [6] -0.8%

NC(N)=NC(Cc1ccccc1)C(=O)O (stereo unspecified)
inactive: [1] -8.15% | [2] -10% | [3] 1.3% | [4] -26.6% | [5] -12.4% | [6] 0%

CC(=O)Nc1cc2c(cc1Br)Cc1cc(Br)ccc1-2
inactive: [1] -4.15% | [2] -4.1% | [3] -8.2% | [4] -4.5% | [5] 1.1% | [6] -14.2%

COc1cc([N+](=O)[O-])ccc1NC(=O)Nc1ccc(Cl)cc1[N+](=O)[O-]
inactive: [1] -4.8% | [2] 28.1% | [3] 24.6% | [4] -12.6% | [5] 29.4% | [6] 27.1%

CC(=O)CC(=O)CCC(=O)O
inactive: [1] 30.9% | [2] -20.2% | [3] -0.25% | [4] 7.1% | [5] 13.9% | [6] 32.8%

Cc1cccc(O)c1
inactive: [1] -11.7% | [2] -9.8% | [3] -42% | [4] -16.4% | [5] -4.65% | [6] -39.2%

CS(=O)(=O)Nc1ccccc1-c1nc2ccccc2c(=O)o1
inactive: [1] 26.6% | [2] 30.7% | [3] 27.2% | [4] 14.3% | [5] 33.2% | [6] 27.7%

N#Cc1nnc2cc(-c3ccccc3)nn2c1-c1ccco1
inactive: [1] 27.9% | [2] 11.2% | [3] 16.3% | [4] 35.5% | [5] 28.1% | [6] 31.4%

C/C(=N\NS(=O)(=O)c1ccccc1)c1ccc(Cl)c(Cl)c1
inactive: [1] -19.3% | [2] -10% | [3] -18.9% | [4] 2.25% | [5] 10.5% | [6] -38.5%

COc1ccc([C@H]2CC3C(=O)N(c4ccc(OC)cc4)C(=O)C3c3[nH]c4ccccc4c32)cc1 (stereo partly specified)
inactive: [1] -10.1% | [2] -2.95% | [3] -1.05% | [4] -64.2% | [5] -16.4% | [6] -16.9%

COc1ccc(-c2cc(C)cc(O)c2)c(OC)c1OC
inactive: [1] 7.5% | [2] 6.2% | [3] 21.4% | [4] -8.2% | [5] -9.3% | [6] -11.3%

From PubChem BioAssay (NCI)
